Source: PubChem BioAssay (several laboratories)
This is a sample that favours compounds with a hit; in the whole collection about 9.7% have one here.
WNV NS2B-NS3 inh = WNV NS2B-NS3 proteinase inhibition. z-score (concentration not given with the values). WNV NS2B-NS3 protease, fluorogenic substrate Ex360/Em465; hits give low values. 65,000 compounds, 0.18% hits. P06935; in the data active = z-score below about -3
Target sequence (P06935 1371-1501 limits assumed): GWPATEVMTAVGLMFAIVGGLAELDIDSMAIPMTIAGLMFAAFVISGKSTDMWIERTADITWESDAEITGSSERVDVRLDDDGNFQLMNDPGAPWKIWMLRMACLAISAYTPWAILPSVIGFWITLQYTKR
Target sequence (P06935 1502-1679 limits assumed): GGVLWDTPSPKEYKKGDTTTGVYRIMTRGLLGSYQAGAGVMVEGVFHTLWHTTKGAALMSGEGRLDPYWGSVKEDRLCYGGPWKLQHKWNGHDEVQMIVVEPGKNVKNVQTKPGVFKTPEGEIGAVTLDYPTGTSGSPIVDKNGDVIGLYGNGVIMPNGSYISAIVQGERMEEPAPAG
BAP1 inh = human BAP1 deubiquitinase inhibition. Q92560. 72,000 compounds, 0.48% hits. calls only at 20 µM. recombinant BAP1, Ub-AMC hydrolysis fluorescence kinetic; hits give low values;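 active = activity remaining at or below 50% of control, provided the compound also passes the data quality filters; inactive = the rest, including low values that fail the filters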;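 also: 100% = DMSO wells rate and 0% = substrate alone blank rate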
Fluor 339 460 = intrinsic fluorescence of library compounds, ex339/em460 – biochemical, MLSMR library, data from DPM-DC assay, artefact control, profiling panel | compound autofluorescence, ex339/em460 nm, NADH buffer; hits give high values; 1 = no-compound wells, NADH background | fluorescence fold increase at 10 µM | 65,000 compounds, 5.5% hits;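 active = at 10 µM, mean starting fluorescence two-fold or more over control wells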;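 also: signal is the first read of a kinetic run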
A340 absorber = compound absorbs light at 340 nm; 65,000 tested, under 10 active; fold change at 10 µM; compound absorbance at 340 nm, fold over control;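 active = at 10 µM dose, initial 340 nm absorbance at least 2 fold that of control wells; inactive = change under 2 fold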;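 also: initial absorbance extrapolated from kinetic A340 decline of NADH oxidation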
M1 antag = antagonists of rat M1 muscarinic receptor; P08482; CHO-M1 cells, Fluo-4 calcium, ACh EC80 antagonist mode; hits give low values; B-score at 10 µM; 64,000 compounds, 3.4% hits; AID 628;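 active = calcium fluorescence response, raw or row-and-column corrected B-score, differing from the plate sample mean either way at a set confidence level, mostly lower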
M1 ag = M1 muscarinic receptor agonism | CHO-M1 cells, Fluo-4 calcium fluorescence, agonist mode; hits give high values | B-score at 10 µM | 64,000 compounds, 3% hits;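 active = fluorescence rise, raw or as B-score row- and column-corrected plate score, outside the 99.7% band of its plate's samples, either direction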
Starred values were filed as active, the others as inactive; i = inactive; x = no result shown.

SMILES | WNV NS2B-NS3 inh | BAP1 inh | Fluor 339 460 | A340 absorber | M1 antag | M1 ag
CC(C)(C)n1nnnc1C(c1cc2cc3c(cc2[nH]c1=O)OCCO3)N1CCSCC1 (stereo not given) | -0.16 | x | 3.3* | 1.1 | 0.73 | -0.49
CCOc1ccc(-c2nnc(-c3ccncc3)o2)cc1 | -1 | i | 2* | 1 | -0.72 | 0.15
CCCn1c(SCC(=O)Nc2ccc3c(c2)OCCO3)nnc1-c1ccco1 | -3.9* | i | 1.1 | 1 | x | x
N#Cc1nc(-c2ccc(F)cc2)oc1N1CCCC1 | 0.35 | x | 2.4* | 1.1 | 0.054 | 1.2
O=C1CC(c2ccco2)CC2=C1C=Nc1ccccc1N2 (stereo not given) | -1 | i | 1.1 | 1.1 | 0.052 | -0.069
COc1c(C)cccc1C(=O)Nc1ccc(N2CCN(S(C)(=O)=O)CC2)cc1 | -0.51 | i | 1 | 1 | 0.04 | 0.16
CC(C)(C)C(=O)/C=C(\N)c1ccncc1 | -0.93 | i | 1.1 | 1.1 | -0.65 | -0.21
CNc1nnc(-c2ccncc2)s1 | 1 | x | 4.3* | 1.1 | x | x
Cc1ccc(C)c(-c2nc3ccc(N)cc3[nH]2)c1 | -0.16 | i | 3* | 1 | 0.73 | -0.7
CCOc1cc2[nH]c(=O)n(CCCCC(=O)NC3CCCCCC3)c(=O)c2cc1OCC | -0.54 | x | 2.3* | 1.1 | 0.2 | -0.42
COCCCn1cnc2c(c1=O)c1nc3ccccc3nc1n2CCc1ccccc1 | 1.1 | i | 2.4* | 1.1 | -1 | 2.1
CC(=O)N(Cc1c(NC(=O)c2ccccc2)sc(C)c1C)C(C)C | x | i | x | x | x | x
CCCCN(CC)Cc1c(O)ccc2c3c(c(=O)oc12)CCC3 | x | i | x | x | x | x
N#CC1=C(N)OC2=C(C(=O)CCC2)C1c1ccncc1 (stereo not given) | 0.1 | i | 1 | 1 | 0.16 | 0.89
O=C1c2ccc(Br)cc2C(=O)N1c1cccc(C(F)(F)F)c1 | x | i | x | x | x | x
Cc1cccc(NC(=O)c2ccc(S(=O)(=O)N3CCCCC3)cc2)n1 | -0.53 | i | 1.1 | 1 | -2.4 | -2.6*
O=C(Nc1cccc2ccccc12)OC1C=CS(=O)(=O)C1 (stereo not given) | -0.08 | i | 1.1 | 1 | 0.42 | -1.2
COc1ccc(-c2nc(C#N)c(N3CCCCCC3)o2)cc1 | -1.4 | i | 2.3* | 1.1 | -0.48 | 0.12
Cc1ccc(O)c(NC(=O)c2ccco2)c1 | -0.59 | i | 1.1 | 1 | 0.7 | 1.7
CCOc1cc(-c2cc(-c3ccc(N)cc3)nc(N)c2C#N)ccc1O | -0.36 | i | 3.6* | 1.1 | -0.16 | 0.0068
Cc1cc(-c2nc3ncccc3o2)ccc1NC(=O)CC(C)C | 0.68 | i | 2.2* | 1.1 | -1 | -0.51
CCc1nc(Nc2ccc(N3CCN(C(C)=O)CC3)cc2)c2oc3ccccc3c2n1 | -0.33 | i | 1.2 | 1.1 | -1.1 | 1.2
N#Cc1nc(-c2ccc(OCc3ccc(Cl)cc3)cc2)oc1N1CCOCC1 | 0.77 | x | 1.9 | 1.1 | 0.69 | -0.47
COc1ccc(CCNC(=O)c2ccc(=O)[nH]n2)cc1OC | -0.52 | i | 1.1 | 1 | 0.97 | -0.027
Cc1ccc(-c2cc(-c3ccc(F)cc3)nc(N)c2C#N)o1 | 0.82 | i | 3.7* | 1.1 | x | x
SMILES | WNV NS2B-NS3 inh | BAP1 inh | Fluor 339 460 | A340 absorber | M1 antag | M1 ag
Cc1cc(NCC2CCCO2)n2c(nc3ccccc32)c1C#N (stereo not given) | 1.4 | x | 2.5* | 1 | 1.5 | 0.012
COc1ccc2cc(C(c3nnnn3C(C)(C)C)N3CCSCC3)c(=O)[nH]c2c1 (stereo not given) | 0.14 | i | 1.1 | 1.1 | 0.31 | -0.32
Cc1ccc(C(=O)Nc2cccc(-c3nc4ccccc4s3)c2)cc1 | x | i | x | x | x | x
CCn1c(=N)c(C(=O)NCc2cccnc2)cc2c(=O)n3cccc(C)c3nc21 | 2.4 | x | 3.7* | 0.99 | -1 | -1.7
COc1ccc2nc3oc(C(=O)NC4CCN(Cc5ccccc5)CC4)cc3cc2c1 | 0.13 | i | 3.4* | 1 | -2 | -0.14
O=C(CSc1nnc(-c2ccc(Cl)s2)o1)N1CCc2ccccc21 | -1 | i | 2* | 1 | x | x
Nc1c(C(=O)Nc2ccccc2)sc2nc(-c3ccncc3)ccc12 | x | i | x | x | x | x
O=C(NCc1ccc(F)cc1)C1CCN(C(=O)NCc2ccccc2)CC1 | -1.1 | i | 1 | 0.98 | -0.24 | -0.32
Cc1ccc(OCC(=O)Nc2ccc(N(C)C)cc2)cc1 | -1 | i | 1.1 | 1 | -0.35 | -1.6
CCn1c(COc2ccc(C)cc2)nnc1SCC(=O)Nc1ccc2c(c1)OCCO2 | 2 | i | 2* | 1 | -0.029 | 3.6
O=c1oc2ccc3ccccc3c2cc1-c1nnc(-c2ccccc2)o1 | 0.32 | i | 4.3* | 1.1 | 0.31 | -1
c1csc(-c2nc3ccccc3[nH]2)c1 | -0.41 | i | 3.6* | 1.1 | -0.036 | 0
Oc1cc2ccccc2cc1-c1n[nH]c(=S)o1 | -1 | i | 3* | 1 | -0.15 | -1.3
COc1ccc(NS(=O)(=O)c2ccc(N=Cc3ccc([N+](=O)[O-])cc3)cc2)nn1 | x | i | x | x | x | x
CSc1ccc(CN2CCC(O)CC2)cc1 | -0.53 | x | 1.1 | 1.1 | 0.38 | 0.057
CN1CCN(CCCNC(=O)c2cn(C3CCCCC3)c(=O)c3c2c2ccccc2n3C)CC1 | -1.4 | x | 2.1* | 1.1 | 0.36 | -0.44
CCOc1ccccc1Nc1nc2ccccc2n2cnnc12 | 0.82 | i | 2.1* | 1.1 | 0.032 | -0.066
COC(=O)C1=CN(C(C)C)C=C(C(=O)OC)C1c1cccc(OC)c1 | 0.44 | x | 2.2* | 1.1 | 0.84 | 0.16
COc1ccc(C)cc1NC(=O)c1cc2cc3ccc(C)cc3nc2o1 | -1 | i | 4* | 1.1 | 0.022 | -0.13
CCOc1ccccc1NC(=O)CC1Nc2ccccc2NC1=O (stereo not given) | -0.85 | i | 1.3 | 1.1 | -0.37 | -1.3
CCOC(=O)CSc1nc2ncccc2[nH]1 | x | i | x | x | x | x
O=C(c1ccccc1)c1nnc(-c2ccccc2F)o1 | 0.07 | i | 1.1 | 1 | 0.99 | 2.7
c1cc2c3c(cccc3c1)NC1(CCCCCC1)N2 | -0.04 | i | 3.8* | 1.1 | 1.4 | 0.7
CCOC(=O)CCC(NC(=O)c1cncc(O)c1)C(=O)OCC (stereo not given) | -0.13 | i | 2.9* | 1.1 | -0.46 | -0.17
CC(=O)Nc1cccc(NC(=O)c2ccccc2Br)c1 | x | i | x | x | x | x
Cc1nnc(NC(=O)C2CCCO2)s1 (stereo not given) | -0.83 | i | 1 | 1 | -0.18 | -0.45
CC(C)c1cc(N2CCN(C(=O)c3ccco3)CC2)n2c(nc3ccccc32)c1C#N | -0.9 | i | 2.1* | 1.1 | -0.88 | 2.1
O=C(NCCN1CCOCC1)c1cc2c(=O)n3ccccc3nc2n1Cc1ccccc1 | 3.9 | x | 3.9* | 1.1 | -0.66 | 0.11
